Activity calls are given as the source filed them. How the source made its calls: active means hit-call score of the fitted dose curve at least 0.9, where 1 is the maximum; inactive means score below 0.9.

This assay in a line: BSK_hDFCGF_SRB: Viability Assessment in the BioMAP Diversity Plus: hDFCGF Assay (AID 2283061). The note with it: primary human foreskin fibroblasts. The protocol:
BSK_hDFCGF is a cell-based, multiplexed-readout assay that uses foreskin fibroblast, a human skin primary cell, with measurements taken at 24 hours after chemical dosing in a 96-well plate.BSK_hDFCGF_SRB is an assay component measured in the BSK_hDFCGF assay. It measures 0.1% sulforhodamine related to cell death using Sulforhodamine staining technology.Data from the assay component BSK_hDFCGF_SRB was analyzed into 1 assay endpoint. This assay endpoint, BSK_hDFCGF_SRB, was analyzed with bidirectional fitting relative to DMSO as the negative control and baseline of activity. Using a type of viability reporter, gain or loss-of-signal activity can be used to understand changes in the signaling. Furthermore, this assay endpoint can be referred to as a primary readout, because this assay has produced multiple assay endpoints where this one serves a signaling function. To generalize the intended target to other relatable targets, this assay endpoint is annotated to the cell morphology intended target family, where the subfamily is cell conformation.
The levels of cell surface (or secreted, indicated by the prefix "s") biomarker endpoints were measured by ELISA. Overt cytotoxicity to cells in confluent adherent cultures (all systems other than the BT system) was assessed by measuring total protein levels using sulforhodamine B (SRB) staining in parallel cultures at the time of biomarker measurements, indicated as SRB endpoints. For proliferation assays for adherent cell types, individual cell types are cultured at sub-confluence and relative cell numbers quantified by SRB staining at time points optimized for each system (48 h: 3C and CASM3C systems; 72 h: BT and HDF3CGF systems; 96 h: SAg system). SRB was performed by staining cells with 0.1% SRB after fixation with 10% TCA and reading wells at 560 nm.Viability and proliferation of PBMC (T cells) was quantified by Alamar Blue reduction for the SAg and BT systems. For PBMC viability (referred to as PBMC Cytotoxicity within the assay endpoint names), cells were plated (75,000/well in a 96-well plate) and then chemical samples added for 1 h before addition of activators, SEB and TSST-1 (20 ng/mL final concentration each). Cells were incubated for 90 h. Then, Alamar Blue (20 uL/well) (Invitrogen, Cat DAL1100) was added for 6 h, and the plates were read with a fluorescence microplate reader at 546/580 nm (excitation/emission). For PBMC proliferation, cells were plated and activated as above but incubated for only 16 h prior to addition of Alamar Blue. Plates were read after 6 h.
Regarding `CC(C)COC(=O)CCCCC(=O)OCC(C)C`, the outcome was inactive.

`C=CCc1ccc(OC)c(OC)c1`: the outcome was inactive.

For `OCC(CO)n1cnc(-c2ccc(F)cc2)c1-c1ccnc(Oc2ccccc2)n1`, the outcome was inactive.

With `CCCCCCC(CCCCCCCCCCC(=O)OCC(COC(C)=O)OC(C)=O)OC(C)=O` (stereo not given), the outcome was inactive.

Turning to `O=C(O)c1cccnc1`, the result was inactive.

For `Cc1occc(=O)c1O`, the outcome was inactive.

In the case of `O=C(Oc1ccccc1)c1cccc(C(=O)Oc2ccccc2)c1`, the outcome was inactive.

Consider `CCCCOC(=O)CCCCC(=O)OCCCC`, for which the outcome was inactive.

Take `S=c1[nH]c2ccccc2s1`: the outcome was inactive.

A word on the AC50: it is the concentration at which the activity in the assay is half-maximal. For `Oc1ccc(O)cc1`, the AC50 was 12 µM (active).

For the compound `O=C1CCCCC1`, the outcome was inactive.

On to `Cc1cn([C@H]2C=C[C@@H](CO)O2)c(=O)[nH]c1=O`, for which the result was inactive.

As for `CSc1ccc(Oc2ccc(S(N)(=O)=O)cc2CN(C)C)cc1C`, the result was inactive.

On to `O=C(O)CC(O)(CC(=O)O)C(=O)O`, for which the outcome was inactive.

With `CO[C@@H]1COCC[C@@H]1N[C@@H]1CC[C@@](C(=O)N2CCc3ncc(C(F)(F)F)cc3C2)(C(C)C)C1`, the result was inactive.

On to `Nc1nc(=S)c2[nH]cnc2[nH]1`, for which the outcome was inactive.

As for `CCCC(=O)O`, the result was inactive.

With `Cc1cc(SC2=C(O)C[C@@](CCc3ccc(N)cc3)(C(C)C)OC2=O)c(C(C)(C)C)cc1CO`, the result was inactive.

As for `CC(C)(O)c1ccc(CNC(=O)c2cccnc2Oc2ccc(F)cc2)cc1`, the outcome was inactive.

Take `Nc1nc(Cl)nc2c1ncn2[C@H]1C[C@H](O)[C@@H](CO)O1`: the result was inactive.

Regarding `O=NO`, the outcome was inactive.

Consider `COc1ccc(C(=O)Nc2nc3ccccc3c(NCc3ccccc3)c2C#N)cc1`, for which the result was inactive.

Consider `c1ccc2occc2c1`, for which the result was inactive.

As to `CC(C)NCC(O)c1ccc(O)c(O)c1` (stereo not given), the outcome was inactive.

As for `CC(C)c1cccc(C(C)C)c1NC(=O)NS(=O)(=O)c1cc(C(C)(C)O)co1`, the outcome was inactive.

For the compound `CCCCCCCC(=O)OC`, the outcome was inactive.

`NC=O`: the result was inactive.

On to `O=C1NC(=O)C(c2ccccc2)(c2ccccc2)N1`, for which the outcome was inactive.

Turning to `Cc1cc(Cc2ccc(N)c(C)c2)ccc1N`, the result was inactive.

With `CC(=O)O`, the outcome was inactive.

On to `CC(=O)OC1CC(C)OC(C)O1` (stereo not given), for which the result was inactive.

Take `CC(COCC(C)OC(=O)c1ccccc1)OC(=O)c1ccccc1` (stereo not given): the result was inactive.

`CC1(C)C(=O)NC(=O)N1CO`: the outcome was inactive.

For the compound `CCCCCCC(C=O)=Cc1ccccc1`, the AC50 was 31.5 µM (active).

Consider `C/C=C/c1ccc(OC)cc1`, for which the result was inactive.

Turning to `CN(C)CCCN(C)CCCN(C)C`, the result was inactive.

Take `CCCCCCCCCCCCCCCCO`: the outcome was inactive.

For `OCC(O)CO`, the result was inactive.

Take `CN(C)C(=O)NC1(c2ccccc2)CCN(CCC[C@]2(c3ccc(Cl)c(Cl)c3)CCCN(C(=O)c3ccccc3)C2)CC1`: the outcome was inactive.

For the compound `N[C@@H](Cc1c[nH]c2ccccc12)C(=O)O`, the result was inactive.
